Data: PubChem BioAssay (NCATS)
Inconclusive results are not listed. A call without a number means that no potency is given here. The source made the active and inactive calls. Calls follow the shape of the full dose curve.
Potency is read from the fitted curve at half-maximal effect.

What follows are compounds tested against Thyroid hormone receptor beta (Homo sapiens) (UniProt P10828) (assay: qHTS assay for small molecule agonists of thyroid hormone receptor beta signaling (AID 588545)). Conditions: TR-UAS-bla GripTite HEK 293, beta-lactamase ratio, agonist mode, 18 h; series mostly up to 76.7 µM.
Chain of Thyroid hormone receptor beta (Homo sapiens) (P10828 whole entry, looked up): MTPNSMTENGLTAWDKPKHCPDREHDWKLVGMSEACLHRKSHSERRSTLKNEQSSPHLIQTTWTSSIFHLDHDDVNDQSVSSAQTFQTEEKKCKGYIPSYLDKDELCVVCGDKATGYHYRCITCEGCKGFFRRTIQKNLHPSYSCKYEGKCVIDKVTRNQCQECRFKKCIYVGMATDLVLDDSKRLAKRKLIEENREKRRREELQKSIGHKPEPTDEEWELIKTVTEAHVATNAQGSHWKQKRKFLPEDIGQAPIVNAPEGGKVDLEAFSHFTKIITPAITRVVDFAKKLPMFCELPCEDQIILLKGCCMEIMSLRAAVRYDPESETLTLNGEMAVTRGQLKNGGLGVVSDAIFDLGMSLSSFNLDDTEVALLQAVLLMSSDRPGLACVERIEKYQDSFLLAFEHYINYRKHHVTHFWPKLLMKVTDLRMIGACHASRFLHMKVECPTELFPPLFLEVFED
From the text: NIH Chemical Genomics Center [NCGC]
U.S. Environmental Protection Agency [EPA]
National Institutes of Environmental Health Sciences [NIEHS]
National Toxicology Program [NTP]
Thyroid hormone receptor (TR) belongs to nuclear hormone receptor superfamily. There are two subtypes for TR: TR-alpha and TR-beta. TR-beta plays a major role in regulating plasma cholesterol levels and it mediates the biological activities of thyroid hormone. Screening environmental chemicals on TR-beta signaling will provide important information for the mechanism of compound action.
NCGC Assay Protocol Summary
Using a beta-lactamase reporter-gene under control of the TR response element, a cell-based assay [GeneBLAzer TR-UAS-bla-GripTite assay developed by Invitrogen] was used to measure TR-beta signaling in agonist mode. TR-UAS-bla-GripTite HEK 293 cells were used with assay medium containing 2% charcoal/dextran FBS, 0.1 mM NEAA and 1 mM sodium pyruvate. The assay was performed in clear bottom black Greiner 1536-well plates. T3 was used as a positive control in the screen. Library compounds were measured for their ability to stimulate the reporter gene activity. Compounds were screened in a titration series in 1536-well format. The fluorescence intensity (405 nm excitation, 460/530 nm emission) was measured using an EnVision plate reader. Data was normalized relative to T3 control (10 nM, 100%), and DMSO only wells (basal, 0%). Concentration-response titration points for each compound were fitted to the Hill equation yielding concentrations of half-maximal stimulation (EC50) and maximal response (efficacy) values.
qHTS protocol for TR-beta beta-lactamase assay in agonist mode
[Step] [Parameter] [Value] [Description]
1. Reagent; 6 uL; 2500 cells/well
2. Incubation; 37 C for 4 hrs
- Dose response; start 3.8 uM, 1:3 dilutions, duplicates in first column
- Two columns of each 10 and 0.4 nM (finals) concentrations.
5. Incubation; 37 C for 18 hrs
6. Detection reagent; 1 uL of CCF4-dye
7. Incubation; RT for 2 hrs
8. Detection; Fluorescence; Envision plate reader
In the case of CNC(=O)N(C)c1nc2ccccc2s1, the Potency is reported as “inactive”.
For O=C(O)C(F)(F)C(F)(F)C(F)(F)C(F)(F)C(F)(F)F, the Potency was “inactive”.
CC(C)(C)N(NC(=O)c1ccc(Cl)cc1)C(=O)c1ccccc1 was tested, and the Potency was “inactive”.
With c1ccc2cc3c(cc2c1)-c1cccc2cccc-3c12 the Potency was 7.94 µM (active).
In the case of O=C(O)COc1ccc(Cl)cc1, the Potency is reported as “inactive”.
CN(C)c1nc(=O)n(C2CCCCC2)c(=O)n1C was tested, and the Potency was “inactive”.
CCCOCC(=Nc1ccc(Cl)cc1C(F)(F)F)n1ccnc1 was tested, and the Potency was “inactive”.
CCCCOCCOC(C)=O was tested, and the Potency was “inactive”.
In the case of CNC(=O)Oc1cc(C)c(SC)c(C)c1, the Potency is reported as “inactive”.
CCCCNC(=O)OCC#CI was tested, and the Potency was “inactive”.
For CCOC1Oc2ccc(OS(C)(=O)=O)cc2C1(C)C (stereo not given), the Potency was “inactive”.
With Cc1nn(-c2cc(NS(C)(=O)=O)c(Cl)cc2Cl)c(=O)n1C(F)F the Potency was “inactive”.
With Cc1c(COC(=O)C2C(/C=C(\Cl)C(F)(F)F)C2(C)C)cccc1-c1ccccc1 (stereo not given) the Potency was “inactive”.
For CC(C)(c1ccccc1)c1cc(-n2nc3ccccc3n2)c(O)c(C(C)(C)c2ccccc2)c1, the Potency was “inactive”.
CN/C(=N/[N+](=O)[O-])NCC1CCOC1 (stereo not given) was tested, and the Potency was “inactive”.
In the case of O=C(O)C1C(C(=O)O)C2(Cl)C(Cl)=C(Cl)C1(Cl)C2(Cl)Cl (stereo not given), the Potency is reported as “inactive”.
For O=C(O)C(F)(F)C(F)(F)C(F)(F)C(F)(F)C(F)(F)C(F)(F)C(F)(F)C(F)(F)C(F)(F)F, the Potency was “inactive”.
In the case of CC(C)(C)C(O)C(Oc1ccc(-c2ccccc2)cc1)n1cncn1 (stereo not given), the Potency is reported as “inactive”.
For O=[N+]([O-])c1ccc(Oc2ccc(C(F)(F)F)cc2[N+](=O)[O-])cc1, the Potency was “inactive”.
With CCCN(CC)CC1COC2(CCC(C(C)(C)C)CC2)O1 (stereo not given) the Potency was “inactive”.
With CN(C)P(=O)(N(C)C)N(C)C the Potency was “inactive”.
For CCC(C)c1ccc(O)cc1 (stereo not given), the Potency was “inactive”.
For CCOC(=O)C(C)OC(=O)c1cc(Oc2ccc(C(F)(F)F)cc2Cl)ccc1[N+](=O)[O-] (stereo not given), the Potency was “inactive”.
In the case of FC(F)C(F)(F)OCC(Cn1cncn1)c1ccc(Cl)cc1Cl (stereo not given), the Potency is reported as “inactive”.
In the case of NS(=O)(=O)C(F)(F)C(F)(F)C(F)(F)C(F)(F)C(F)(F)C(F)(F)C(F)(F)C(F)(F)F, the Potency is reported as “inactive”.
With CCOc1ccc(C(C)(C)COCc2cccc(Oc3ccccc3)c2)cc1 the Potency was “inactive”.
CCCCN(CC)C(=O)SCCC was tested, and the Potency was “inactive”.
In the case of CCC(C)c1cc([N+](=O)[O-])cc([N+](=O)[O-])c1O (stereo not given), the Potency is reported as “inactive”.
In the case of c1cc2c3c(cccc3c1)CC2, the Potency is reported as “inactive”.
In the case of COc1ccc(-c2ccccc2)cc1NNC(=O)OC(C)C, the Potency is reported as “inactive”.
CCOP(=S)(S)OCC was tested, and the Potency was “inactive”.
With CC(C)=CC1C(C(=O)OCc2coc(Cc3ccccc3)c2)C1(C)C (stereo not given) the Potency was “inactive”.
For CCOP(=S)(NC(C)C)Oc1ccccc1C(=O)OC(C)C (stereo not given), the Potency was “inactive”.
With COC(=O)c1sccc1S(=O)(=O)NC(=O)Nc1nc(C)nc(OC)n1 the Potency was “inactive”.
C=C(C)CN(CC)c1c([N+](=O)[O-])cc(C(F)(F)F)cc1[N+](=O)[O-] was tested, and the Potency was “inactive”.
With CCOP(=O)(OCC)SCSCC the Potency was “inactive”.
In the case of CCC(CC)Nc1c([N+](=O)[O-])cc(C)c(C)c1[N+](=O)[O-], the Potency is reported as “inactive”.
For COCc1cnc(C2=NC(C)(C(C)C)C(=O)N2)c(C(=O)O)c1 (stereo not given), the Potency was “inactive”.
For CC1(C)CC/C(=C\c2ccc(Cl)cc2)C1(O)Cn1cncn1 (stereo not given), the Potency was “inactive”.
With COC(=O)c1ccccc1S(=O)(=O)NC(=O)N(C)c1nc(C)nc(OC)n1 the Potency was “inactive”.
